IL1B secr inh: qHTS for Inhibitors of Inflammasome Signaling: IL-1-beta AlphaLISA Primary Screen; THP-1 LPS/ATP IL-1B secretion, AlphaLISA, 16 h; hits give low values; activity change, % at 57.5 µM; 360,000 compounds, 4.7% hits; AID 743279, 2014; in the data active = activity change below about -50%; inconclusive = mostly about -30% to -49%; note: % is set by controls: 0 for no effect and ±100 for the full control effect
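THP-1 cells pretreated 1 hr with compounds (up to 57.5 uM final), then stimulated with LPS (250 ng/mL final) plus ATP (1.25 mM final); secreted IL-1B measured by AlphaLISA after 16 hr, decreased signal indicating inhibition.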
DT40 TDP1 CPT: qHTS for Inhibitors of human tyrosyl-DNA phosphodiesterase 1 (TDP1): qHTS in cells in presence of CPT; chicken DT40 Tdp1-/-;hTDP1 cells + 20 nM CPT, ATP luminescence, 48 h; Potency, µM (series often up to 46.2 µM), for the others: at the highest dose activity change, negative = growth inhibition, actives largely listed as inhibitors; 420,000 compounds, 12% hits; AID 686979, 2013; note: potency is the fitted concentration of half-maximal effect; % is set by controls: 0 for no effect and ±100 for the full control effect; nearly all actives have a fitted effect of over 55% in size
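Cell growth measured by CellTiter-Glo luminescence after a minimum 48 h, 37 C compound exposure with 20 nM CPT in Tdp1-knockout DT40 cells stably expressing hTDP1, seeded 400/well; qHTS titration format.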
DT40 TDP1 no CPT: qHTS for Inhibitors of human tyrosyl-DNA phosphodiesterase 1 (TDP1): qHTS in cells in absence of CPT; DT40 Tdp1-/- hTDP1 cells, no CPT, ATP luminescence, 48 h; Potency, µM (series often up to 46.2 µM), inactives show at the top dose activity change, negative = growth inhibition, most hits filed as inhibitors; 420,000 compounds, 15% hits; note: potency is the fitted concentration of half-maximal effect; % is set by controls: 0 for no effect and ±100 for the full control effect; nearly all actives have a fitted effect of over 55% in size
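Cells were dispensed at 400 per well, compounds added by pin tool, plates incubated ≥48 hr at 37 °C, then CellTiter-Glo added for 30 min at room temperature before luminescence reading. Line: DT40 Tdp1-/- complemented with hTDP1; camptothecin omitted.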
TDP1 block: qHTS Assay for Inhibitors of Tyrosyl-DNA Phosphodiesterase (TDP1); recombinant TDP1, AlphaScreen DNA substrate cleavage; AID 485290, 2010; Potency, µM (series often up to 130 µM), for inactives: at the top dose activity change, negative = inhibition, actives largely listed as inhibitors; 350,000 compounds, 0.28% hits; Tyrosyl-DNA phosphodiesterase 1 (Homo sapiens), Q9NUW8; note: potency is the fitted concentration of half-maximal effect; % is set by controls: 0 for no effect and ±100 for the full control effect; nearly all actives have a fitted effect of over 40% in size
Target sequence (Q9NUW8 whole entry, looked up): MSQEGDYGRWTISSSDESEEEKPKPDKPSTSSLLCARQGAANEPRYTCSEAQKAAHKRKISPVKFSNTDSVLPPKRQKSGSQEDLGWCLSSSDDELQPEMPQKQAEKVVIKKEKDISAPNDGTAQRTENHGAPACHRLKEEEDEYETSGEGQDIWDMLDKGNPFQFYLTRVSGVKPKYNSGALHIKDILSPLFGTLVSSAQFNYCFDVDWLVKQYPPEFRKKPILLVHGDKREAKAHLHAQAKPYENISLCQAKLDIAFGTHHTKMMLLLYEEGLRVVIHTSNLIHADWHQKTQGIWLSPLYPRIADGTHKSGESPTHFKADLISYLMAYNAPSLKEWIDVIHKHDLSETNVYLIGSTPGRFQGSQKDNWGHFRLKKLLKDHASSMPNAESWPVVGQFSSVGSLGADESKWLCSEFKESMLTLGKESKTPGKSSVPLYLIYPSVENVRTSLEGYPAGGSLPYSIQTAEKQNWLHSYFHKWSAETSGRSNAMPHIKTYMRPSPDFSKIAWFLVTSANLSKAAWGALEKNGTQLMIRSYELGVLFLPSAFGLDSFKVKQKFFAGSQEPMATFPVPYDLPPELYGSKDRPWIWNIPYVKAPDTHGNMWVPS
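E. coli-derived human Tdp1, 1 nM final. Cpd preinc 15 min RT; substrate 15 nM final, 5 min RT; AS bead mix 10 ug/ml final, 10 min RT. Signal loss = tyrosine-FITC cleavage. No-enzyme wells = max signal.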
HepG2 tox: qHTS for Inhibitors of TGF-b: Cytotox Counterscreen. HepG2 CAGA-GFP viability, ATP luminescence, 18 h. Potency, µM (titrated, usually from 46.1 µM), for inactives: top-dose activity change, negative = cytotoxicity, most hits filed as cytotoxic. 410,000 compounds, 0.76% hits. AID 588856, 2011; note: potency is the fitted concentration of half-maximal effect
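HepG2 CAGA-GFP cells (1000/well, DMEM with 1% FBS) received compound, then TGF-beta at 500 pg/mL final, and were incubated 18 hours at 37 degrees C. Viability was read by CellTiter-Glo luminescence. Media-only wells were set as complete cell-killing and DMSO as no toxicity.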
TGFb SMAD3 inh: qHTS for Inhibitors of TGF-b; HepG2 CAGA-GFP TGF-b/SMAD3 reporter, GFP fluorescence, 18 h; TGF-beta stimulated, 500 pg/mL final; 410,000 compounds, 1.2% hits; Potency, µM (series often up to 46.1 µM), inactives show at the top dose activity, negative = inhibition, usual class: inhibitors; note: potency is the fitted concentration of half-maximal effect; % is set by controls: 0 for no effect and ±100 for the full control effect; nearly all actives have a fitted effect of over 65% in size
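GFP signal (ex488/em500-530) from TGF-beta-stimulated HEPG2 CAGA-GFP cells, 500 pg/mL final, 18 h at 37 degrees C in DMEM plus 1% FBS, normalized to unstimulated and DMSO-stimulated controls.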
* hit, by the source's call; ? = inconclusive; . = no result given; ! = not confirmed by another sample; [ ] = another dose, or the depositor's remark. Only some compounds are listed: those with a hit (about 18% of all), similar ones and a draw of the others. Unless noted, calls come from the whole dose curve; as a rule, active = well fitted curve in the direction sought with a large enough effect; inconclusive = small, poorly fitted or top-dose-only effect, or another doubt; inactive = no such curve, though single readings can be large; an effect the other way counts as inactive or inconclusive.

SMILES	IL1B secr inh	DT40 TDP1 CPT	DT40 TDP1 no CPT	TDP1 block	HepG2 tox	TGFb SMAD3 inh
O=[N+]([O-])c1ccccc1OCC(O)CN1CCN(CC(O)COc2ccccc2[N+](=O)[O-])CC1 (stereo not drawn)	15	-20%	?	.	-18%	-3%
Cc1ccc(-c2nc3c4ccccc4n(CC(=O)NCc4ccc(F)cc4)c(=O)n3n2)cc1	.	13%	-17%	5%	5%	7%
Cc1ncc(-c2ccc(F)cc2)c(C2CCCN(Cc3cccc(O)c3)C2)n1 (stereo not drawn)	.	?	21µM*	.	.	.
CC(=O)c1cccc2c(O)c(C3=Nc4ccccc4C3=O)[nH]c12	-18	18µM*	15µM*	10%	-105%	?
Cc1cccc(OCC(=O)N(Cc2sccc2C)C2CCS(=O)(=O)C2)c1 (stereo not drawn)	.	3%	?	9%	-5%	.
Cc1cccc(-c2nnn3c2nc(NCc2ccc4c(c2)OCO4)c2ccccc23)c1	.	23µM*	?	-1%	2%	-2%
CC(C)(C)c1cc(OC(=O)c2ccccc2F)ccc1O	-69*	?	?	-3%	-42%	?
Cc1ccc(/C=C/C(=O)OCC(=O)N(C)c2c(N)n(Cc3ccccc3)c(=O)[nH]c2=O)o1	10	-3%	-5%	.	-17%	2%
COc1cccc(CN2C(=O)C(C)N(C(=O)c3c(F)cccc3F)c3ccccc32)c1 (stereo not drawn)	-14	23µM*	10µM*	.	-21%	?
CC(=O)Nc1cccc(OCC(=O)Nc2cccc(S(=O)(=O)N3CCCC3)c2)c1	11	21µM*	21µM*	-20%	-8%	0%
COc1cccc(-c2nc(N3CCN(Cc4ccccc4)CC3)c3ccccc3n2)c1O	34	?	16µM*	6%	-2%	-10%
COC(=O)[C@@]1(Cc2ccc(F)cc2)[C@H]2c3cc(C(=O)N4CCCC4)n(Cc4ccc(S(C)(=O)=O)cc4)c3C[C@H]2CN1C(=O)c1ccccc1	-21	?	18µM*	15%	.	.
CC(C)CCN(Cc1ccco1)C(=O)c1cc2c(Cl)nc3ccccc3c2s1	.	?	16µM*	3%	-17%	?
Cc1ccc(S(=O)(=O)N/N=C\c2cn(CC(N)=O)c3ccccc23)cc1C	19	-17%	-11%	6%[56.1 µM]	7%	1%
CC(C)c1ccc(CNc2nc(-c3ccco3)nn2C(=O)c2ccc([N+](=O)[O-])cc2)cc1	.	?	?	3%	-30%	-4%
CCCC[C@@H]1C[C@H]1C(NC(=O)c1ccco1)c1ccccc1 (stereo partly drawn)	.	.	.	6%	.	.
CCOc1ccc(OCC)c(NC(=O)CSc2nc3c(c(=O)n(C)c(=O)n3C)n2CC)c1	1	?	23µM*	-4%	-13%	5%
COC(=O)c1c(-c2ccc(S(C)(=O)=O)cc2)sc2cc(OC)ccc12	-20	?	21µM*	-2%	-15%	9%
C[C@@H]1CNCCN1S(=O)(=O)c1cccc2cnccc12	.	?	30µM*	5%	.	.
COc1cccc(N2C(=O)Nc3ccc(Br)cc3C2(O)C(=O)NCCN(C)C)c1 (stereo not drawn)	0	11%	20%	.	-1%	-10%
O=C(N[C@@H](Cc1ccccc1)C(=O)N1CCN(S(=O)(=O)c2ccccc2F)CC1)c1ccco1	6	?	?	1%	-3%	-1%
NC(=S)N/N=C/c1cccnc1	.	13%	-3%	3%	.	.
CCN(CC)S(=O)(=O)c1ccc(C(=O)Nc2ccc(Cc3ccncc3)cc2)cc1	-83*	16µM*	15µM*	-4%	-9%	-7%
CCOc1ccc(NC(=O)CSc2oc(-c3ccco3)nc2S(=O)(=O)c2ccc(C)cc2)cc1	.	?	?	9%	-12%	-12%
Cc1ccc(Cl)cc1NC(=O)C[n+]1ccc(Cc2ccc([N+](=O)[O-])cc2)cc1	-82*	5.8µM*	5.2µM*	5%	-20%	-25%
SMILES	IL1B secr inh	DT40 TDP1 CPT	DT40 TDP1 no CPT	TDP1 block	HepG2 tox	TGFb SMAD3 inh
CC1C(=O)N(Cc2cccc(F)c2)c2ccccc2N1C(=O)c1ccccc1 (stereo not drawn)	-14	?	15µM*	.	-19%	0%
COc1ccc(C2/C=C\CN(S(=O)(=O)CC34CCC(CC3=O)C4(C)C)CC(=O)N2Cc2ccc(F)cc2)cc1 (stereo not drawn)	.	.	.	7%	-1%	-4%
COc1cc(C(=O)N2CCCCC2c2cc(C(=O)NC(C)C)no2)cc(OC)c1C (stereo not drawn)	15	?	?	.	8%	7%
CCOCCCNC(=O)/C(C#N)=C/c1ccc(C(=O)OC)cc1	-10	?	-19%	-2%	6%	-17%
Cc1ccc(CN(Cc2ccco2)C(=O)c2oc3c(C)c(C)ccc3c2C)cc1	.	?	23µM*	1%	-37%	?
Cc1ccc2[nH]c(=O)c(CN(Cc3cccs3)Cc3nnnn3CC3CCCO3)cc2c1 (stereo not drawn)	?	?	18µM*	2%	-24%	1%
COc1cccc(C(=O)/C=C2\Sc3ccccc3N2C)c1	-77*	?	?	-8%	-21%	?
Cc1cccc(CSc2ccc3nnc(-c4ccccn4)n3n2)c1	28	?	?	-5%	-20%	21%
COC(=O)c1cc(C)nc2c1c(=O)nc(SCc1ccccc1C)n2C1CC1	.	?	?	0%	-1%	0%
CC(C)C1=NN(C(=O)c2ccccc2)C(O)(C(C)(C)C)C1 (stereo not drawn)	6	?	6.5µM*	6%	1%	?
Cc1ccc(OCC(=O)OCC(=O)c2ccccc2)cc1C	9	12%	10%	5%	-1%	-10%
COc1cc2ncnc(NCc3ccccc3C)c2cc1OC	-15	?	?	0%	4%	-14%
Cn1c(=O)c2c(nc(CN3CCN(C(c4ccccc4)c4ccccc4)CC3)n2CCCO)n(C)c1=O	-5	?	21µM*	.	-20%	-7%
